From PubChem BioAssay (NCI)
The panel holds about 83,000 compounds, 20% with a hit somewhere; the sample as a whole holds those more often.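 Note: values are percent growth. 100 is the growth of untreated cells, values between 100 and 0 indicate rising inhibition; between -100 and 0 indicates cell death.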 Active and inactive are the calls of the source. How the source made its calls: active means growth percent below 10; inactive means the rest.

test system: UACC-62 melanoma; experiment: NCI-60 one-dose screen, 48 h (100 = growth as untreated, 0 = no growth, -100 = all killed); details: 10 µM unless noted

SMILES	growth
CN(C)CCN1C(=O)c2cccc3c(-c4ccc(-c5nc6c7ccccc7c7ccccc7c6[nH]5)cc4)ccc(c23)C1=O	112% (inactive)
O=C(Nc1ccc(N2CCCCC2)c(Cl)c1)c1ccc(Br)o1	-40.2% (active)
COc1ccc(OC)c(Nc2nc3nonc3nc2Nc2cccc(Br)c2)c1	18.7% (inactive)
O=C(NCCN1CCC(O)CC1)c1cc2c(o1)C(=O)c1ccccc1C2=O	-89.4% (active)
COc1cc(/C=C/C(=O)c2cccc(-n3cc(-c4ccccc4)[nH]c3=O)c2)cc(OC)c1OC	-86.3% (active)
Fc1ccc(Nc2nc(Nc3ccc(-c4nc5ccccc5[nH]4)cc3)c3cn[nH]c3n2)cc1	84.9% (inactive)
COc1ccc(-c2nc3sc4c(c3c(=O)[nH]2)CCCC4)c2ccccc12	24.4% (inactive)
O=[N+]([O-])c1ccccc1C(O)Cc1ccc2ccccc2n1 (centres undefined)	82.6% (inactive)
N#Cc1c(NC(=O)c2ccccc2I)sc2c1CCCC2	38% (inactive)
NC(=O)c1c(NC(=O)c2ccc(C(F)(F)F)cc2Cl)sc2c1CCC(=O)C2	-74.7% (active)
COc1cc(CNC(=O)/C=C/C=C/c2ccc3c(c2)OCO3)ccc1OCc1cn(-c2ccc(Cl)c(Cl)c2)nn1	-46.7% (active)
CSc1ccc(Cl)c(C(=O)Nc2sccc2C(N)=O)c1	81.1% (inactive)
COc1cc(-c2cccc([N+](=O)[O-])c2)c(-c2nc(-c3ccccc3)c(-c3ccccc3)n2C2CC2)cc1OC	53.5% (inactive)
O=C(/C=C/C12c3ccccc3C(c3ccccc31)C1C(=O)NC(=O)C12)c1ccc(Cl)cc1 (centres undefined)	-18.3% (active)
O=S(=O)(Nc1ccsc1-c1nc(-c2ccccc2)no1)c1cc(Cl)cc(Cl)c1	83.6% (inactive)
C[C@H]1[C@H]2C3=CC[C@@H]4[C@@]5(C)C/C(=C/c6ccncc6)C(=O)C(C)(C)[C@@H]5CC[C@@]4(C)[C@]3(C)CC[C@@]2(C(=O)N2CCN(C)CC2)CC[C@@H]1C	80.2% (inactive)
C=C1C(=O)O[C@H]2[C@H]1CC/C(C(=O)NCCCCCCCCNC(=O)/C1=C/CC[C@@]3(C)O[C@H]3[C@H]3OC(=O)C(=C)[C@@H]3CC1)=C\CC[C@@]1(C)O[C@@H]21	56.3% (inactive)

SMILES	growth
CC(C)OC(=O)NNC(=O)c1ccncc1	94% (inactive)
COc1cc2c(=O)n(CCCn3ccnc3)c3c4cc5c(cc4ccc3c2cc1OC)OCO5	-50.9% (active)
COc1cc(/C=C/c2nc(Nc3ccc(S(=O)(=O)Nc4cc(C)on4)cc3)c3ccccc3n2)ccc1O	46.6% (inactive)
C[C@@H]1CC[C@@H]2[C@@H]1[C@H](OC(=O)/C=C/c1ccccc1)[C@]1(CCCOCCOCCOCCOC(=O)CCCC[C@@H]3SC[C@@H]4NC(=O)N[C@@H]43)C[C@@H](OC(=O)CO)[C@@]2(C)O1	102% (inactive)
O=C(CCCCCCCn1cc(-c2cccnc2)nn1)Nc1ccccc1-c1ccccc1	60.6% (inactive)
O=C(NCc1cn(Cc2cccc(Oc3ccccc3)c2)nn1)c1cccnc1NCc1ccc(Cl)cc1	27.8% (inactive)
CCOC(=O)c1c(C)nc2c(c1N)/C(=C/c1ccc(OC)cc1)C(=O)N2Cc1ccc(F)cc1	-78.2% (active)
O=C(O)c1ccc(CO)o1	101% (inactive)
CN(C)CN1CCN(c2ccc3nc(-c4ccc5nc(-c6ccc(C(F)(F)F)cc6)[nH]c5c4)[nH]c3c2)CC1	44.8% (inactive)
COc1ccc(-c2nc3ccccn3c2/C=C/C(=O)c2cc(OC)c(OC)c(OC)c2)cc1	45.2% (inactive)
Cc1nc(Nc2ccc(S(=O)(=O)Nc3cc(C)on3)cc2)c2ccccc2n1	98.2% (inactive)
C#C[C@]1(O)CC[C@H]2[C@@H]3CC=C4c5sc(N=C(N)N)nc5CC[C@]4(C)[C@H]3CC[C@@]21C	-51.7% (active)
Clc1ccc2[nH]c3c(NCCCN4CCOCC4)ncnc3c2c1	80.1% (inactive)
Cc1cc(C(c2ccccc2)c2ccccc2)ccc1NS(=O)(=O)c1ccccc1	85.2% (inactive)
COc1cc(NC(=O)c2cccc(-c3cc(=O)c4c(O)c(OC)c(OC)cc4o3)c2)cc(OC)c1OC	49.4% (inactive)
Cc1ccc(S(=O)(=O)N(CC[C@@H]2C[C@H]2c2cc3ccccc3o2)C(=O)NC2CCCCC2)cc1	78.4% (inactive)
CC(C)CCC[C@@H](C)[C@H]1CCC2C3=CCC4C(=O)C=CC(=O)C4C3CC[C@@]21C (some centres undefined)	28.7% (inactive)
